Results taken from PubChem BioAssay (Tox21).
Inconclusive results are not listed. Activity calls are given as the source filed them. Calls follow the shape of the dose curve; as a rule, active = well fitted cell-killing curve with a large enough effect in the repeat runs; inconclusive = weak or mixed curves, or effect the other way; inactive = flat fitted curve, though single readings scatter.

Assay: Caspase-3/7 induction in HepG2 cells by small molecules, qHTS cell viability counter screen (AID 1346981); also: nearly all actives have a fitted effect of over 30% in size
Conditions: CellTiter-Fluor fluorescence, 17 h; series mostly up to 92.4 µM; activity change, negative = cytotoxicity: at the top concentration
Text: U.S. Tox21 Program National Center for Advancing Translational Sciences [NCATS] NIH Chemical Genomics Center [NCGC] U.S. Environmental Protection Agency [EPA] National Institutes of Environmental Health Sciences [NIEHS] National Toxicology Program [NTP] U.S. Food and Drug Administration [FDA] Tox21 Assay Overview: Apoptosis is a process of programmed cell death and plays a central role in the development of multicellular organisms. It is a highly regulated process and induces cell death by activating caspases, which are the members of cysteine aspartic acid-specific protease (caspase) family. Caspases involved in apoptosis are classified by their mechanism of action as initiator caspases (caspase-2, -8, -9 and -10) and executioner caspases (caspase-3, -6, and -7). Inhibition of apoptosis results in number of cancers, autoimmune diseases, inflammatory diseases and viral infection. To identify small molecule compounds that induce apoptosis, a homogeneous, luminescent Caspase-Glo 3/7 assay was used. Wild type HepG2 cells were used to screen Tox21 libraries for identifying caspase-3/7 activity inducers. Also cytotoxicity of the compounds was tested in parallel by measuring the cell viability using CellTiter-Fluor assay system in the same wells.
Tox21 Assay Protocol Summary: HepG2 cells were dispensed at 2,000 per well in 5uL of culture medium into white solid bottom 1536-well plates (Corning Life Sciences, Corning, NY) using a Multidrop Combi (Thermo Scientific, Waltham, MA) dispenser. The assay plates were incubated at 37 C and 5% CO2 for 5hr, and then 23nL of compounds dissolved in DMSO and positive control were transferred using a Pintool station ([…], San Diego, CA). The assay plates were incubated at 37C and 5% CO2 for 17hr. For cytotoxicity read, after 16hr incubation at 37C, 1uL CellTiter-Fluor reagent (Promega Corporation, Madison, WI) was added to each well of the assay plates using Flying Reagent Dispenser (FRD, Aurora Discovery, San Diego, CA). After 1hr incubation at 37C and 5% CO2, the fluorescence signal was quantified using a ViewLux plate reader (PerkinElmer, Shelton, CT).
% is scaled to controls: 0 for no effect and ±100 for the full control effect; potency is read from the fitted curve at half-maximal effect.

| SMILES | activity change, negative = cytotoxicity | Potency |
| --- | --- | --- |
| CN[C@@H]1[C@H](O)[C@H](NC)[C@H]2O[C@@]3(O)C(=O)C[C@@H](C)O[C@H]3O[C@@H]2[C@H]1O | -0.954% [at 42.5 µM] (inactive) | – |
| O=C1NC2NC(=O)NC2N1 (stereo not given) | 3.47% (inactive) | – |
| CN[C@@H]1[C@@H](O)[C@@H](O[C@@H]2[C@H](O)[C@H](O[C@H]3OC(CN)=CC[C@H]3N)[C@@H](N)C[C@H]2N)OCC1(C)O (stereo not given in full) | 0.558% [at 42.5 µM] (inactive) | – |
| CC(=O)c1ccc(OCC(=O)N2CCCCC2)cc1 | 0.395% [at 42.5 µM] (inactive) | – |
| CC(=O)/C=C/c1ccco1 | -0.433% (inactive) | – |
| O=C(O)c1ccccc1C(=O)OCc1ccccc1 | 3.38% (inactive) | – |
| CCOC(=O)CCCCCCCCC(=O)OCC | -0.686% (inactive) | – |
| O=CO | 4.68% [at 8.39 µM] (inactive) | – |
| CC(C)=CC(C)(C)C | 5.3% (inactive) | – |
| Cc1ncc([N+](=O)[O-])n1CC(O)CCl (stereo not given) | 1.21% [at 42.5 µM] (inactive) | – |
| Nc1ccc(S(=O)(=O)NC(=O)c2ccccc2)cc1 | 3.74% [at 42.5 µM] (inactive) | – |
| CC(C)C(=O)c1ccccc1 | -0.357% (inactive) | – |
| CC(C)(C)c1ccc(C=O)cc1 | 3.58% (inactive) | – |
| Nc1cc(C(=O)O)ccc1Cl | -0.504% (inactive) | – |
| CCCCCCCCCCCCC1CO1 (stereo not given) | -0.0367% (inactive) | – |
| CCCOC(=O)CCCCC(=O)OCCC | 2.32% (inactive) | – |
| O=c1[nH]c(=O)c2ccccc2o1 | 11.8% [at 42.5 µM] (inactive) | – |
| CCNC(=O)/C=C/c1cccc(Br)c1 | 0.524% [at 42.5 µM] (inactive) | – |
| CC(=O)OC(C)(C)Cc1ccccc1 | -0.149% (inactive) | – |
| O=S1(=O)CCCC1 | 0.214% (inactive) | – |

| SMILES | activity change, negative = cytotoxicity | Potency |
| --- | --- | --- |
| O=C(Nc1cccc(C2=NCCN2)c1)Nc1cccc(C2=NCCN2)c1 | 2.76% [at 19 µM] (inactive) | – |
| CCN(CCC#N)c1ccccc1 | 0.34% (inactive) | – |
| C=CCOc1cc(Cl)ccc1C(=O)NCCN(CC)CC | 1.4% [at 42.5 µM] (inactive) | – |
| CCCCOC(=O)[C@@H](C)Oc1ccc(Oc2ccc(C(F)(F)F)cn2)cc1 | -0.109% (inactive) | – |
| COc1cc([N+](=O)[O-])ccc1N | – | 54.5 µM (active) |
| CC(C)CCCCCCOC(=O)C1CCCCC1C(=O)OCCCCCCC(C)C (stereo not given) | -0.795% (inactive) | – |
| CCN(CC)C(=O)C1CN2CCc3cc(OC)c(OC)cc3C2CC1OC(C)=O (stereo not given) | 6.12% [at 42.5 µM] (inactive) | – |
| N#CCCOCCOCCC#N | 3.43% (inactive) | – |
| COC(=O)CCC(=O)O | -1.51% (inactive) | – |
| Nc1cc(Cl)cc(S(=O)(=O)O)c1O | 2.33% (inactive) | – |
| CCN1CN(CC)CN(CC)C1 | -0.496% (inactive) | – |
| CCS(=O)(=O)CCn1c([N+](=O)[O-])cnc1C | 3.99% [at 42.5 µM] (inactive) | – |
| O=C(CN1CCN(Cc2ccc3c(c2)OCO3)CC1)N1c2ccccc2Sc2ccccc21 | -5.44% [at 42.5 µM] (inactive) | – |
| COc1ccc(NS(=O)(=O)c2ccc(N)cc2)nn1 | 2.79% [at 42.5 µM] (inactive) | – |
| CCCCCCCC/C=C\CCCCCCCC(=O)OC[C@@H](O)[C@H]1OC[C@H](O)[C@H]1O | 1.06% (inactive) | – |
| CCCCOC(=O)C(C)OC(=O)CCC (stereo not given) | 4.71% (inactive) | – |
| C=CC(C)(O)CC/C=C(\C)CC (stereo not given) | 3.41% (inactive) | – |
| C[C@@H]1C[C@H]2[C@@H]3C[C@H](F)C4=CC(=O)C=C[C@]4(C)[C@@]3(F)[C@@H](O)C[C@]2(C)[C@@]1(O)C(=O)CO | -1.3% [at 42.5 µM] (inactive) | – |
| C=CCCCCCCCCCCC | 0.644% [at 8.39 µM] (inactive) | – |
| O=C1CC[C@H](C(=O)N2CCCCC2)N1 | 0.0713% [at 42.5 µM] (inactive) | – |
